Data from PubChem BioAssay (NCATS).
Records with an inconclusive call do not appear. Active and inactive are the calls of the source. Calls come from the whole dose curve; as a rule, active = well fitted inhibition curve with a large enough effect; inconclusive = small, poorly fitted or top-dose-only effect; inactive = flat fitted curve, though single readings scatter.

What was measured:
KB-3-1 = test: Cytotoxic Profiling of Annotated Libraries Using Quantitative High-Throughput Screening (AID 1296008); details: Five cell lines viability, CellTiter-Glo ATP luminescence, 48-72 h; max response: hits give low values; for max response: % is set by controls: 0 for no effect and ±100 for the full control effect
Method in brief: (§1)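 Cytotoxicity was measured as CellTiter-Glo ATP luminescence, read after 10 min at room temperature. Compound treatment of the cells lasted 48 or 72 hr at 37 degrees Celsius in a qHTS format.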

NIH3T3 [1] = test: as above; details: Five cell lines viability, CellTiter-Glo ATP luminescence, 48-72 h; max response: hits give low values
Method in brief: as §1

HEK293T = test: qHTS assay to identify novel small-molecules to repurpose for Merkel cell carcinoma treatment (AID 1296009); details: MCC and control cell lines, CellTiter-Glo viability, 72 h; at 44.8 µM (top of the series) unless noted
Method in brief: (§2)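 Cell viability measured by CellTiter-Glo following 72 hr compound treatment at 37 degree celsius, with NPC and MIPE libraries tested in 8- and 11-point concentration series.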

NIH3T3 [2] = test: as above; details: MCC and control cell lines, CellTiter-Glo viability, 72 h; at 44.8 µM (top of the series) unless noted
Method in brief: as §2

Measured: max response
Note: nearly all actives have a fitted effect of over 60% in size.

COc1ccc(CN2C(=O)C(=O)c3cc(S(=O)(=O)N4CCC[C@H]4COc4cccnc4)ccc32)cc1
inactive: all assays above

COc1cc2c3c(cc4ccccc4c3c1O)NC2=O
inactive: KB-3-1 | NIH3T3 [1] | NIH3T3 [2]

COc1ccc(C2(O)c3ccccc3NC(=O)C2O)cc1 (stereo not drawn)
inactive: KB-3-1 | NIH3T3 [1] | NIH3T3 [2]

Cc1c2cc(c(C(=O)O)c1C)OC1OC(C(O)C(O)C1O)C(O)C(O)C1OC(O2)C(O)C(O)C1O (stereo not drawn)
inactive: KB-3-1 | NIH3T3 [1] | NIH3T3 [2] inactive [at 17.4 µM]

O=S(=O)(Nc1ccccn1)c1ccc(N=Cc2c(O)[nH]c3ccc4ncsc4c23)cc1
inactive: KB-3-1 -4.18% | NIH3T3 [1] | NIH3T3 [2] inactive [at 9.27 µM]

Nc1nc2c(ncn2[C@@H]2O[C@H](CO)[C@@H](O)[C@H]2O)c(=O)[nH]1
inactive: KB-3-1 4.1% | NIH3T3 [1] | NIH3T3 [2]

CN(C)CC1CCOC1(c1ccccc1)c1ccccc1 (stereo not drawn)
inactive: KB-3-1 5.01% | NIH3T3 [1] | NIH3T3 [2] inactive [at 17.4 µM]

OC[C@H]1O[C@@H](Oc2cc(O)c3c(c2)O[C@@H](c2ccc(O)cc2)[C@H](O)C3)[C@H](O)[C@@H](O)[C@@H]1O
inactive: KB-3-1 | NIH3T3 [1] | NIH3T3 [2] inactive [at 17.4 µM]

COc1cc(Nc2nc3ccccc3nc2NS(=O)(=O)c2ccc(NC(=O)c3ccc(OC)c(C)c3)cc2)cc(OC)c1
inactive: KB-3-1 | NIH3T3 [1] | NIH3T3 [2]

C=C1C(=O)O[C@H](CCC)[C@H]1C(=O)O
inactive: KB-3-1 2.02% | NIH3T3 [1] | NIH3T3 [2]

CC1CCN(C(=O)CC#N)CC1N(C)c1ncnc2[nH]ccc12 (stereo not drawn)
inactive: KB-3-1 | HEK293T
